Results: PubChem BioAssay AID1159580 (chemical genetic matrix, 2015)
Where “and” joins values, the source holds several entries; their conditions need not be identical. Equal entries are not always repeated. Screen size: about 5,500 compounds; about 2,000 (36%) were called active. Another 18% or so got no clear call; they are omitted. Cut-off read from the data, not from the text of the source: active = normalized growth mostly below about 0.91 (no sharp cut-off); inconclusive = no clear call, values can overlap the other calls; inactive = mostly above about 0.92. The list shows a part of the results.

Assay: chemical genetic growth profiling, strain panel (AID 1159580);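 note: tested at 20 µM; growth read once vehicle control cultures reached saturation at 30 °C; 1 = growth at the plate median or of vehicle wells; lower values mean less growth of the strain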
Conditions: S. cerevisiae deletion strains, growth OD

Measured: normalized growth

CCOP(=S)(OCC)Oc1ccc2c(C)c(Cl)c(=O)oc2c1
active: locus YCL011C, strain gbp2, active compounds read low 0.906 | locus YGL253W, strain hxk2, active compounds read low 0.903
inactive: locus YAL013W, strain DEP1, active compounds read low 0.987 | locus YAL021C, strain ccr4, active compounds read low 0.997 | locus YAL026C, strain drs2, active compounds read low 0.96 | locus YAL030W, strain snc1, active compounds read low 0.976 | locus YBL061C, strain skt5, active compounds read low 0.96 | locus YBR009C, strain hhf1, active compounds read low 0.982 | locus YBR021W, strain FUR4, active compounds read low 0.97 | locus YBR023C, strain chs3, active compounds read low 0.944 | locus YBR171W, strain sec66, active compounds read low 0.939 | locus YBR229C, strain ROT2, active compounds read low 0.955 | locus YBR231C, strain swc5, active compounds read low 0.979 | locus YBR279W, strain paf1, active compounds read low 0.971 | locus YCL016C, strain dcc1, active compounds read low 0.984 | locus YCL029C, strain bik1, active compounds read low 0.984 | locus YCL061C, strain MRC1, active compounds read low 0.96 | locus YCL069W, strain vba3, active compounds read low 0.957 | locus YCR088W, strain abp1, active compounds read low 0.964 | locus YDL005C, strain med2, active compounds read low 0.959 | locus YDL035C, strain GPR1, active compounds read low 0.978 | locus YDL040C, strain nat1, active compounds read low 0.964 | locus YDL074C, strain BRE1, active compounds read low 0.907 | locus YDL101C, strain DUN1, active compounds read low 0.975 | locus YDL134C, strain PPH21, active compounds read low 0.981 | locus YDL185W, strain tfp1, active compounds read low 0.957 | locus YDL192W, strain arf1, active compounds read low 0.975 | locus YDR001C, strain nth1, active compounds read low 0.977 | locus YDR069C, strain doa4, active compounds read low 0.938 | locus YDR101C, strain arx1, active compounds read low 0.983 | locus YDR137W, strain rgp1, active compounds read low 0.939 | locus YDR150W, strain NUM1, active compounds read low 0.982 | locus YDR159W, strain sac3, active compounds read low 0.901 | locus YDR162C, strain NBP2, active compounds read low 0.92 | locus YDR195W, strain ref2 1.03 | locus YDR297W, strain sur2, active compounds read low 0.988 | locus YDR318W, strain mcm21, active compounds read low 0.976 | locus YDR334W, strain swr1, active compounds read low 0.961 | locus YDR335W, strain msn5, active compounds read low 0.975 | locus YDR388W, active compounds read low 0.98 | locus YDR392W, strain spt3, active compounds read low 0.836 | locus YDR502C, strain sam2, active compounds read low 0.984 | locus YEL003W, strain gim4, active compounds read low 0.953 | locus YEL037C, strain rad23, active compounds read low 0.962 | locus YEL061C, strain CIN8 (second series), active compounds read low 0.962 | locus YEL061C, strain CIN8, active compounds read low 0.979 | locus YER015W, strain faa2, active compounds read low 0.966 | locus YER016W, strain bim1, active compounds read low 0.97 | locus YER110C, active compounds read low 0.977 | locus YER111C, strain swi4, active compounds read low 0.975 | locus YER155C, strain BEM2 (second series), active compounds read low 0.959 | locus YER155C, strain BEM2, active compounds read low 0.998 | locus YER167W, strain BCK2, active compounds read low 0.99 | locus YFR010W, strain ubp6, active compounds read low 0.942 | locus YGL078C, strain dbp3, active compounds read low 0.984 | locus YGL086W, strain mad1, active compounds read low 0.989 | locus YGL167C, strain pmr1, active compounds read low 0.956 | locus YGL173C, strain kem1, active compounds read low 0.956 | locus YGL227W, strain vid30, active compounds read low 0.961 | locus YGL240W, strain doc1, active compounds read low 0.933 | locus YGL248W, strain PDE1, active compounds read low 0.957 | locus YGR078C, strain PAC10, active compounds read low 0.973 | locus YGR135W, strain pre9, active compounds read low 0.97 | locus YGR229C, strain SMI1, active compounds read low 0.947 | locus YGR252W, strain gcn5, active compounds read low 0.937 | locus YHR013C, strain ard1, active compounds read low 0.968 | locus YHR027C, strain rpn1, active compounds read low 1 | locus YHR030C, strain SLT2, active compounds read low 0.986 and 1.02 | locus YHR079C, strain IRE1 (second series), active compounds read low 0.988 | locus YHR079C, strain IRE1, active compounds read low 1 | locus YHR094C, strain hxt1, active compounds read low 0.985 | locus YHR129C, strain ARP1, active compounds read low 0.983 | locus YHR142W, strain chs7, active compounds read low 0.912 | locus YHR200W, strain rpn10, active compounds read low 0.984 | locus YIL066C, strain RNR3, active compounds read low 0.961 | locus YIL073C, strain SPO22, active compounds read low 0.988 | locus YIL125W, strain kgd1, active compounds read low 0.981 | locus YIR030C, strain dcg1, active compounds read low 0.989 | locus YJL092W, strain hpr5, active compounds read low 0.944 | locus YJL095W, strain BCK1 (second series), active compounds read low 0.96 | locus YJL095W, strain BCK1, active compounds read low 0.958 and 1.02 | locus YJL115W, strain asf1, active compounds read low 0.962 | locus YJL129C, strain trk1, active compounds read low 0.942 | locus YJL134W, strain LCB3, active compounds read low 0.971 | locus YJL154C, strain vps35, active compounds read low 0.985 | locus YJL164C, strain tpk1, active compounds read low 0.974 | locus YJL166W, strain qcr8, active compounds read low 0.935 | locus YJL168C, strain set2, active compounds read low 0.986 | locus YJL187C, strain SWE1 (second series), active compounds read low 0.981 | locus YJL187C, strain SWE1, active compounds read low 0.964 | locus YJR043C, strain POL32, active compounds read low 0.996 | locus YJR066W, strain TOR1, active compounds read low 0.967
